Source: PubChem BioAssay (National Center for Advancing Translational Sciences (NCATS))
12-LOX inh: Primary qHTS assay for inhibitors of human arachidonate 12S-lipoxygenase (ALOX12): Round 2; purified 12hLO, xylenol orange hydroperoxide absorbance; Potency, µM (series often up to 108 µM), inactives show top-dose activity change, negative = inhibition, actives largely listed as inhibitors; Polyunsaturated fatty acid lipoxygenase ALOX12 (Homo sapiens), P18054; 1.1% of 580,000 active; note: potency is the fitted concentration of half-maximal effect
Target sequence (P18054 whole entry, looked up): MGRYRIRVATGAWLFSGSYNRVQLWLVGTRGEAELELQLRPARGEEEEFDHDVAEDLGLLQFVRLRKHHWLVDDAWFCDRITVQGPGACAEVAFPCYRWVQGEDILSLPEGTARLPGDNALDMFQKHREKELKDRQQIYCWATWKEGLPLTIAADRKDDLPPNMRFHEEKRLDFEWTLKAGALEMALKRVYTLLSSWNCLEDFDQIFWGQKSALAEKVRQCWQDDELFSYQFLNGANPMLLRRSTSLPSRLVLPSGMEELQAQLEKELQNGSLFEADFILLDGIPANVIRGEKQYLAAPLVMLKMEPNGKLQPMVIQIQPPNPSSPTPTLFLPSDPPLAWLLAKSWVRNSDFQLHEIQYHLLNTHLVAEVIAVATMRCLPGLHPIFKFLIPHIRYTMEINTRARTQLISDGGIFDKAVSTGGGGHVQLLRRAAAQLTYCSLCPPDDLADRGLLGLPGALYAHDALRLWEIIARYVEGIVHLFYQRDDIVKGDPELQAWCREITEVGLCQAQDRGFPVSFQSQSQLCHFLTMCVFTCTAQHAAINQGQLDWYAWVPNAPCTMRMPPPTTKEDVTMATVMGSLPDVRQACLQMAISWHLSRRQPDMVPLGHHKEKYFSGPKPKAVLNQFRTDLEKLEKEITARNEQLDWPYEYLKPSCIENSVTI
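Hydroperoxide product was detected by ferrous iron/xylenol orange as the 573 to 405 nm absorbance ratio. Arachidonic acid at 40 uM (final) was turned over for 30 min at room temperature by 150 nM human 12hLO, pH 7.0 Hepes buffer, after 15 min compound preincubation.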
HT1080 IDH1KD tx: qHTS for induction of synthetic lethality in tumor cells producing 2HG: qHTS for the HT-1080-IDH1KD cell line. 2% of 360,000 active. Potency, µM (top dose mostly 46.1 µM), inactives show at the top dose activity, negative = toxicity, most hits filed as cytotoxic. HT-1080 IDH1 knockdown viability, ATP luminescence, 48 h. AID 686971, 2013;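 note: potency is the fitted concentration of half-maximal effect; 0% = DMSO wells and -100% = cell-free medium wells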
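Using the IDH1-knockdown HT-1080 line run in the same batch and compound series as the NT line, viability after 48 h at 37 °C was determined by CellTiter-Glo luminescence and expressed as % activity.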
IL1B secr inh: qHTS for Inhibitors of Inflammasome Signaling: IL-1-beta AlphaLISA Primary Screen. AID 743279, 2014. THP-1 LPS/ATP IL-1B secretion, AlphaLISA, 16 h; active compounds read low. activity change, % at 57.5 µM. 4.7% of 360,000 active; in the data active = activity change below about -50%; inconclusive = mostly about -30% to -49%
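Secreted IL-1B measured by AlphaLISA bead assay after 16 h compound exposure of THP-1 cells; compounds (final up to 57.5 uM) added 1 h before LPS (250 ng/mL) and ATP (1.25 mM) stimulation; lower signal means less secretion.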
HT1080NT lethal: qHTS for induction of synthetic lethality in tumor cells producing 2HG: qHTS for the HT-1080-NT fibrosarcoma cell line; 1.6% of 360,000 active; Potency, µM (doses to about 46.1 µM), for inactives: top-dose activity, negative = less viability, hits mostly cytotoxic; HT-1080-NT fibrosarcoma viability, CellTiter-Glo ATP luminescence, 48 h;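 note: NT is the 2HG producing partner of a matched IDH1 knockdown line; potency is the fitted concentration of half-maximal effect; 0% = DMSO-treated cells and -100% = media-only wells without cells; nearly all actives have a fitted effect of over 55% in size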
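750 cells/well, RPMI + 5% FBS; 2 h settle, compound pin-transfer, 48 h at 37 degrees C. CellTiter-Glo 10 min RT, luminescence. Normalized to DMSO and media-only wells.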
DT40 TDP1 CPT: qHTS for Inhibitors of human tyrosyl-DNA phosphodiesterase 1 (TDP1): qHTS in cells in presence of CPT; chicken DT40 Tdp1-/-;hTDP1 cells + 20 nM CPT, ATP luminescence, 48 h; Potency, µM (titrated, usually from 46.2 µM), inactives show at the top dose activity change, negative = growth inhibition, usual class: inhibitors; 12% of 420,000 active; AID 686979, 2013; note: potency is the fitted concentration of half-maximal effect; nearly all actives have a fitted effect of over 55% in size
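Chicken DT40 Tdp1-/- cells stably complemented with human TDP1 were seeded at 400 cells/well in medium containing 20 nM camptothecin, exposed to pin-transferred compounds, and grown at 37 °C for at least 48 hr. Viability was read as ATP luminescence.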
DT40 TDP1 no CPT: qHTS for Inhibitors of human tyrosyl-DNA phosphodiesterase 1 (TDP1): qHTS in cells in absence of CPT; DT40 Tdp1-/- hTDP1 cells, no CPT, ATP luminescence, 48 h; Potency, µM (top dose mostly 46.2 µM), inactives show top-dose activity change, negative = growth inhibition, most hits filed as inhibitors; 15% of 420,000 active; AID 686978, 2013; note: potency is the fitted concentration of half-maximal effect; nearly all actives have a fitted effect of over 55% in size
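DT40 Tdp1-/-;hTDP1 cells, no CPT (DMSO vehicle only), 400 cells/well; compounds pin-transferred; ≥48 hr, 37 °C; CellTiter-Glo 30 min RT dark, luminescence read.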
* = called active by the depositor; [ ] = dose if it differs, or a comment. The sample as a whole holds a higher share of hits than the screen did. Unless noted, calls come from the whole dose curve; as a rule, active = well fitted curve in the direction sought with a large enough effect; inconclusive = small, poorly fitted or top-dose-only effect, or another doubt; inactive = no such curve, though single readings can be large; an effect the other way counts as inactive or inconclusive. Unless noted, % is set by controls: 0 for no effect and ±100 for the full control effect.

`Fc1ccccc1Cn1c(-c2ccccc2)nc2ccccc21` gave 12-LOX inh -15.2%, DT40 TDP1 CPT inconclusive and DT40 TDP1 no CPT 7.31µM*.
For COC[C@@H]1CN(C(=O)c2cc(C)[nH]n2)C[C@H]1c1ccncc1 the results were 12-LOX inh 30.8%.
Screening NNc1nc2cccnc2n(CCNc2ncc(C(F)(F)F)cc2Cl)c1=O returned 12-LOX inh -11.3%, HT1080 IDH1KD tx inconclusive, IL1B secr inh 0.0, HT1080NT lethal -22.1%, DT40 TDP1 CPT 16.4µM* and DT40 TDP1 no CPT inconclusive.
For C[C@H](O)[C@@H]1CN2CCc3c([nH]c4ccc(-c5ccc6c(c5)OCO6)cc34)[C@@H]2C[C@@H]1N(C)C(=O)Nc1cc(Cl)cc(Cl)c1 the results were 12-LOX inh -101.9%, HT1080 IDH1KD tx 7.31µM*, IL1B secr inh -15.7, HT1080NT lethal 9.2µM*, DT40 TDP1 CPT 4.11µM* and DT40 TDP1 no CPT 3.26µM*.
CC1(C(=O)NS(=O)(=O)C2CC2)CCCN(C(=O)c2ccc(F)c(Cl)c2)C1 (stereo unspecified) was read as 12-LOX inh -4.4%, HT1080 IDH1KD tx 7.5%, IL1B secr inh 15.5, HT1080NT lethal inconclusive, DT40 TDP1 CPT 5.8µM* and DT40 TDP1 no CPT 5.17µM*.
O=c1cc(-c2ccc(O)cc2)oc2cccc(O)c12 was read as DT40 TDP1 CPT 29.9µM* and DT40 TDP1 no CPT 29.9µM*.
O=C(c1nn(-c2ccccc2)c(=O)c2ccccc12)N1CCC1 was read as 12-LOX inh 28.9%.
Cn1c(=O)c2c(-c3ccccc3)n(N3CCOCC3)cc2n(C)c1=O was read as 12-LOX inh 0.0%, HT1080 IDH1KD tx 11.8%, IL1B secr inh -4.7, HT1080NT lethal 3.1%, DT40 TDP1 CPT inconclusive and DT40 TDP1 no CPT inconclusive.
For C=Cn1cc[n+](CC(=O)c2ccc(-c3ccccc3)cc2)c1 the results were 12-LOX inh 12.6%, HT1080 IDH1KD tx -28.4%, IL1B secr inh inconclusive, HT1080NT lethal 0.4%, DT40 TDP1 CPT 3.26µM* and DT40 TDP1 no CPT 2.31µM*.
`CCN1C(=O)/C(=C\c2ccncc2)SC1=S` gave 12-LOX inh -13.2%, HT1080 IDH1KD tx -0.2%, IL1B secr inh -6.7, HT1080NT lethal -1.7%, DT40 TDP1 CPT -17.3% and DT40 TDP1 no CPT -29.4%.
For Cc1ccccc1-c1nc(CS(=O)(=O)CC(=O)NCCCc2ccccc2)c(C)o1 the results were 12-LOX inh -2.2%, DT40 TDP1 CPT inconclusive and DT40 TDP1 no CPT inconclusive.
Screening CC(=O)NC(C)c1cc(F)c2cccnc2c1O (stereo unspecified) returned 12-LOX inh -8.1%.
`COc1ccc(-c2coc3cc4oc(=O)cc(C)c4cc23)cc1F` gave 12-LOX inh -14.7%, HT1080 IDH1KD tx 18.5%, IL1B secr inh -8.0, HT1080NT lethal 11.2%, DT40 TDP1 CPT inconclusive and DT40 TDP1 no CPT -28.3%.
CC(=O)OCC1OC(n2ncc(=O)n(Cc3ccccc3)c2=O)C(OC(C)=O)C1OC(C)=O (stereo unspecified) was read as 12-LOX inh -11.6%, HT1080 IDH1KD tx 14.4%, IL1B secr inh 27.3, HT1080NT lethal 7.9%, DT40 TDP1 CPT 12.3% and DT40 TDP1 no CPT -17.7%.
For CN1CCN(c2ccc(CNC(=O)C3Cc4c(-c5ccccc5)ccnc4O3)cc2)CC1 (stereo unspecified) the results were 12-LOX inh 2.9%, HT1080 IDH1KD tx inconclusive, IL1B secr inh -23.6, HT1080NT lethal -24.4%, DT40 TDP1 CPT inconclusive and DT40 TDP1 no CPT inconclusive.
`O=C(Nc1ncccc1O)c1ccc2c(c1)OCO2` gave 12-LOX inh inconclusive, HT1080 IDH1KD tx -19.8%, IL1B secr inh 26.6, HT1080NT lethal -32.8%, DT40 TDP1 CPT inconclusive and DT40 TDP1 no CPT 16.4µM*.
Cc1ccc2[nH]c3c(=O)n(CC(=O)N(C)c4cc(Cl)ccc4C)ncc3c2c1 was read as 12-LOX inh -25.8%, DT40 TDP1 CPT 18.4µM* and DT40 TDP1 no CPT 14.6µM*.
For CCN(CC)c1ccc(N)cc1 the results were HT1080 IDH1KD tx 14.6µM*, IL1B secr inh -65.9*, HT1080NT lethal 8.2µM*, DT40 TDP1 CPT 1.84µM* and DT40 TDP1 no CPT 1.64µM*.
Screening O=C(CSc1ncn(-c2ccccc2)n1)Nc1nc2c(s1)CCCC2 returned 12-LOX inh 13.1%, HT1080 IDH1KD tx -10.1%, IL1B secr inh 6.7, HT1080NT lethal 0.7%, DT40 TDP1 CPT inconclusive and DT40 TDP1 no CPT inconclusive.
`OCCNCc1cccc(OCc2ccc(Cl)cc2)c1` gave 12-LOX inh 0.8%, HT1080 IDH1KD tx inconclusive, IL1B secr inh -56.0*, HT1080NT lethal inconclusive, DT40 TDP1 CPT inconclusive and DT40 TDP1 no CPT inconclusive.
Screening CCCC[n+]1c(C)ccc2ccccc21 returned DT40 TDP1 CPT inconclusive and DT40 TDP1 no CPT 15.8µM*.
CC(C)CCNC[C@H]1O[C@H](Cc2cc(-c3ccc(F)cc3)on2)CC[C@@H]1O was read as 12-LOX inh 26.6%[176 µM].
Screening O=C(Nc1c(C(=O)N2CCN(c3ccccn3)CC2)oc2ccccc12)c1ccc([N+](=O)[O-])cc1 returned 12-LOX inh 8.7%, HT1080 IDH1KD tx 12.8%, IL1B secr inh -17.9, HT1080NT lethal 10.9%, DT40 TDP1 CPT 23.1µM* and DT40 TDP1 no CPT inconclusive.
For C/C(=N\NC(=O)C1CC1)c1ccc(OC(F)F)cc1OC(F)F the results were 12-LOX inh 4.5%, HT1080 IDH1KD tx 17.0%, IL1B secr inh -5.7, HT1080NT lethal 10.2%, DT40 TDP1 CPT -5.2% and DT40 TDP1 no CPT inconclusive.
For COc1ccc(C(=O)Nc2ccc3c(c2)CCCN3S(=O)(=O)c2ccc(C)cc2)c(OC)c1 the results were 12-LOX inh 3.4%, DT40 TDP1 CPT 5.8µM* and DT40 TDP1 no CPT 5.17µM*.
`COc1ccccc1N(CC(=O)NCCSCc1ccccc1)S(=O)(=O)c1ccc(C)cc1` gave 12-LOX inh inconclusive, HT1080 IDH1KD tx inconclusive, IL1B secr inh -18.6, HT1080NT lethal -16.2%, DT40 TDP1 CPT 9.2µM* and DT40 TDP1 no CPT 11.6µM*.
`COc1ccc(Nc2ncc3c(n2)CCN(Cc2ccccc2C)C3)c(OC)c1` gave 12-LOX inh -0.7%, DT40 TDP1 CPT inconclusive and DT40 TDP1 no CPT 10.3µM*.
For O=C(c1cc(F)ccc1F)N1CCN(Cc2nnnn2C2CC2)CC1 the results were 12-LOX inh -8.0%.
`Cc1ccc(CN(C)C(=O)CN2C(=O)NC(c3ccccc3)(c3ccccc3)C2=O)c(C)c1` gave 12-LOX inh -3.2%, HT1080 IDH1KD tx -4.9%, IL1B secr inh -62.8*, HT1080NT lethal -18.6%, DT40 TDP1 CPT inconclusive and DT40 TDP1 no CPT 16.4µM*.
